# HT1080-NT tox – kills 2HG-producing HT-1080-NT fibrosarcoma cells; HT-1080-NT fibrosarcoma viability, CellTiter-Glo ATP luminescence, 48 h; AID 686970; hit rate 1.6% among 360,000; Potency, µM (titrated, usually from 46.1 µM), inactives show top-dose activity, negative = less viability, most hits filed as cytotoxic;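 further: NT is the 2HG producing partner of a matched IDH1 knockdown line; potency means the concentration at half of the fitted maximal effect; 0% = DMSO-treated cells and -100% = media-only wells without cells; nearly all actives have a fitted effect of over 55% in size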
#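 Compounds were tested in concentration-response format on HT-1080-NT cells for 48 hours at 37 degrees C. Cell viability came from CellTiter-Glo luminescence; curves were classified by r2, response magnitude and activity.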
# ELG1 repair inh – ELG1-dependent DNA repair inhibition | HEK293T ELG1-luciferase reporter, luminescence, 16 h; DNA damage induced by 5-fluorouridine | Potency, µM (top dose mostly 46.1 µM), inactives show at the top dose activity change, negative = inhibition, hits mostly inhibitors | hit rate 2.3% among 330,000; further: potency means the concentration at half of the fitted maximal effect; nearly all actives have a fitted effect of over 55% in size
#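 Overnight (16 hr) co-exposure of 2,000 cells/well to 5-fluorouridine and compound at 37 °C preceded detection. Luciferase was quantified via ONE-Glo luminescence; loss of signal denotes inhibition.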
# TDP1 cell CPT – growth inhibition of DT40 Tdp1-/-;hTDP1 cells with camptothecin (screen for TDP1 inhibitors); AID 686979; Potency, µM (top dose mostly 46.2 µM), for inactives: top-dose activity change, negative = growth inhibition, usual class: inhibitors; hit rate 12% among 420,000; chicken DT40 Tdp1-/-;hTDP1 cells + 20 nM CPT, ATP luminescence, 48 h; further: potency means the concentration at half of the fitted maximal effect; nearly all actives have a fitted effect of over 55% in size
#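 Chicken DT40 Tdp1-/- cells stably complemented with human TDP1 were seeded at 400 cells/well in medium containing 20 nM camptothecin, exposed to pin-transferred compounds, and grown at 37 °C for at least 48 hr. Viability was read as ATP luminescence.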
# IL1B secr inh – inflammasome signaling inhibition, IL-1 beta readout; THP-1 LPS/ATP IL-1B secretion, AlphaLISA, 16 h; hits give low values; activity change, % at 57.5 µM; hit rate 4.7% among 360,000; AID 743279; in the data active means activity change below about -50%; inconclusive means mostly about -30% to -49%
#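 THP-1 cells pretreated 1 hr with compounds (up to 57.5 uM final), then stimulated with LPS (250 ng/mL final) plus ATP (1.25 mM final); secreted IL-1B measured by AlphaLISA after 16 hr, decreased signal indicating inhibition.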
# DT40 TDP1 no CPT – qHTS for Inhibitors of human tyrosyl-DNA phosphodiesterase 1 (TDP1): qHTS in cells in absence of CPT. hit rate 15% among 420,000. AID 686978, 2013. Potency, µM (titrated, usually from 46.2 µM), inactives show at the top dose activity change, negative = growth inhibition, most hits filed as inhibitors. DT40 Tdp1-/- hTDP1 cells, no CPT, ATP luminescence, 48 h; further: potency means the concentration at half of the fitted maximal effect; nearly all actives have a fitted effect of over 55% in size
#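 Readout: luminescence from CellTiter-Glo after 30 min in the dark at RT. Cells: DT40 Tdp1-/- with stable hTDP1, 400/well. Exposure: compounds alone, ≥48 hr, 37 °C.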
# HT1080 IDH1KD tx – HT-1080 IDH1 knockdown cell toxicity (counter line); HT-1080 IDH1 knockdown viability, ATP luminescence, 48 h; Potency, µM (top dose mostly 46.1 µM), inactives show at the highest dose activity, negative = toxicity, usual class: cytotoxic; hit rate 2% among 360,000; AID 686971;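 further: potency means the concentration at half of the fitted maximal effect; 0% = DMSO wells and -100% = cell-free medium wells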
#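 After a 2 h attachment period, IDH1KD HT-1080 cells took pin-transferred compound for 48 h at 37 °C; ATP-based luminescence after 10 min room-temperature reagent incubation reported viability.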
# * = called active by the depositor; i = inactive; ? = inconclusive; . = no result shown; [ ] = remark or other dose. In the library only some 19% were active in any assay of this set; here they are far more common. Unless noted, the call rests on the fitted dose curve; in most records, active means well fitted curve in the direction sought with a large enough effect; inconclusive means small, poorly fitted or top-dose-only effect, or another doubt; inactive means no such curve, though single readings can be large; an effect the other way counts as inactive or inconclusive. Unless noted, on the % scale 0 is the no-effect control and ±100 the full control effect.
SMILES,HT1080-NT tox,ELG1 repair inh,TDP1 cell CPT,IL1B secr inh,DT40 TDP1 no CPT,HT1080 IDH1KD tx
CC(C)CCN1C(Nc2ccccc2)=NC[C@@H]1CC(C)C,-5%,12%,15µM*,-7,?,5%
O=C(OCc1cn([C@@H]2CN(CC3CCCCC3)[C@@H](c3ccc(Cl)cc3)C[C@H]2O)nn1)c1ccccc1,7%,.,-4%,6,-17%,9%
COCCNc1nc(Oc2ccccc2)c2sccc2n1,7%,.,29µM*,-14,23µM*,2%
COc1ccc(S(=O)(=O)N2CCCN(CCC(=O)Nc3cccc(C(F)(F)F)c3)CC2)cc1,3%,?,-19%,6,-17%,5%
Cc1nc(C)c(-c2ccc(SCC(=O)Nc3ccc(F)cc3F)nn2)s1,-1%,18µM*,?,0,?,-1%
C=CCN1C(=O)C(O)(CC(=O)c2ccccc2)c2ccccc21 (configuration not stated),14%,-1%,?,0,18µM*,11%[9.24 µM]
COc1ccc(/C=C/C(=O)N(c2ccccn2)C2CCCCC2)cc1OC,21%,-22%,23µM*,-23,?,-1%
O=C(CNC(=O)c1ccccc1F)N/N=C/c1cc(Br)ccc1OC(=O)/C=C/c1ccco1,-41%,-19%,3.7µM*,71,5.2µM*,4.6µM*
CCOC(=O)Nc1ccc(C(=O)c2ccncc2)cc1,-10%,-1%,?,58,?,-6%
Cc1cc(F)ccc1NS(=O)(=O)c1c(C(=O)N2CCOCC2)c(C)n(C)c1C,0%,-5%,-1%,-5,-4%,7%
CCOC(=O)C1(C)C=C(Nc2cccc(C)c2)C(=O)N1c1ccccc1 (configuration not stated),.,.,?,.,18µM*,.
c1ccc2c(c1)CC1(CCCC1)N=C2N1CCOCC1,0%,0%,-12%,-7,12%,4%
Cc1oc(-c2ccccc2NS(C)(=O)=O)nc1CN(C)Cc1ccc(Cl)cc1,.,.,-5%[9.04 µM],.,21µM*,.
O=C(c1ccc(=O)[nH]n1)N1CCN(S(=O)(=O)c2ccc3ccccc3c2)CC1,-2%,16µM*,4%,2,-21%,-12%
O=C(Nc1ccccc1)C1Cc2c(-c3ccccc3Oc3ccccc3)ccnc2O1 (configuration not stated),?,.,?,-57*,?,?
CCOC(=O)N1CCN(C(=O)COc2ccc(S(=O)(=O)Nc3ccc(OCC)cc3)cc2)CC1,-5%,?,?,4,23µM*,?
O=C(Nc1ccc(F)cc1)c1nc(SCc2ccccc2F)ncc1Cl,.,.,0%,.,-11%,.
CCC(C(=O)Nc1cc(-c2nc3cccnc3s2)ccc1C)c1ccccc1 (configuration not stated),.,.,?,.,21µM*,.
COc1cccc(NC(=O)CN(C)C(=O)/C=C/c2ccc3ccccc3n2)c1,-7%,-6%,6%,-77*,-12%,-11%
CC1CN(C(C)C)C(C)CC1OC(=O)c1ccccc1 (configuration not stated),-2%,9%,-2%,9,3%,5%
c1ccc(CCc2nnc3n2CCN(Cc2ccc4ccccc4n2)CC3)cc1,.,.,?,.,-30%,.
Cc1cccc(S(=O)(=O)NC2CCCCCCC2)c1,-13%,?,21µM*,-6,?,-8%
O=C(NNc1nc2ccc(F)cc2s1)c1cccc(F)c1,?,?,12µM*,35,?,15µM*
O=C(c1ccc2ccccc2c1)C1CCCN(C(=O)CN2C(=O)CSC2=O)C1 (configuration not stated),15%,?,-9%,-1,-14%,14%
COc1ccc(-n2nc(C(=O)O)cc2-c2ccccc2)cc1,-2%,1%,-1%,2,14%,-1%
SMILES,HT1080-NT tox,ELG1 repair inh,TDP1 cell CPT,IL1B secr inh,DT40 TDP1 no CPT,HT1080 IDH1KD tx
COc1cccc(/C=N/NC(=O)COc2cccc3cccnc23)c1O,-21%,?,7.3µM*,120,4.1µM*,18µM*
Cc1ccc2nc(NCc3ccc(F)cc3)c3nncn3c2c1,0%,-7%,?,-16,?,-2%
CC(=O)Nc1nonc1-c1nnc(SCc2ccccc2F)n1C,.,.,?,.,-29%,.
CC(=O)Nc1ccc(C=NNC(=O)c2ccc(NS(=O)(=O)c3cccs3)cc2)cc1,-2%,?,-10%,7,2%,-1%
O=C1OC(C(Cl)(Cl)Cl)Nc2ccccc21 (configuration not stated),15%,.,-5%,17,-2%,10%
Cc1ccc(N(CC(=O)NCc2ccc(OC(C)C)cc2)S(=O)(=O)N(C)C)cc1,.,.,-9%,.,?,.
O=C(CCCOc1ccc(Br)cc1)NCCc1ccc(OC(F)F)cc1,-23%,-10%,-13%,-8,-25%,-5%
Cc1cccc(NC(=O)COC(=O)c2ccc(S(=O)(=O)N3CCCC3)cc2)c1,0%,11%,1%,8,5%,6%
Cc1ccc(C)c(N2CCN(C3=C(c4ccccc4)C(=O)c4ccccc43)CC2)c1,.,.,7.3µM*,.,16µM*,.
Cc1nc(N2CCN(c3ccccn3)CC2)c2c(C)c(C(=O)Nc3ccc(Cl)cc3)sc2n1,14%,8.2µM*,?,-58*,?,0%
COc1ccc(C(=O)N2CCCC(c3nc(-c4cccs4)no3)C2)cc1 (configuration not stated),-22%,-10%,?,-21,?,-13%
COc1ccc(-n2c3c(cc(-c4nc(-c5ccc(C)cc5)cs4)c2=O)C(=O)CC(C)(C)C3)cc1,.,.,-7%,.,-24%,.
CCN(C(=O)COC(=O)c1cc(=O)c2ccccc2o1)c1c(N)n(Cc2ccccc2)c(=O)[nH]c1=O,8%,16%,1%,8,1%,8%
CC1=C(c2ccc(C(C)C)cc2)S(=O)(=O)N=C1N1CCN(c2ccc(F)cc2)CC1,.,.,21µM*,.,10µM*,.
Cc1ccc(S(=O)(=O)N(C)c2ccc(C(=O)NC3CCCCC3)cc2)cc1,-4%,.,?,-11,?,-3%
COc1ccc(CCNC(=O)CNCC2CCCCC2)cc1OC,0%,-3%,-14%,11,-18%,0%
Cc1cc(C)c(NC(=O)c2cc(S(=O)(=O)N3CCC4(CC3)OCCO4)ccc2F)c(C)c1,.,.,-22%,.,?,.

# From PubChem BioAssay
